From PubChem
In the library only some 2.4% were active in any assay of this set; here they are far more common.
D2 ag-1 = Beta-Arrestin HTS for Positive Allosteric Modulators of the Human D2 Dopamine Receptor: Agonists; D(2) dopamine receptor (Homo sapiens), P14416; DiscoveRx PathHunter D2 beta-arrestin, luminescence, 90 min; 100% = 57 uM dopamine signal; activation, % (test concentration not listed); hit rate 0.084% among 360,000; AID 624465, 2012; in the data active = activation above about 40%
Target sequence (P14416 whole entry, looked up): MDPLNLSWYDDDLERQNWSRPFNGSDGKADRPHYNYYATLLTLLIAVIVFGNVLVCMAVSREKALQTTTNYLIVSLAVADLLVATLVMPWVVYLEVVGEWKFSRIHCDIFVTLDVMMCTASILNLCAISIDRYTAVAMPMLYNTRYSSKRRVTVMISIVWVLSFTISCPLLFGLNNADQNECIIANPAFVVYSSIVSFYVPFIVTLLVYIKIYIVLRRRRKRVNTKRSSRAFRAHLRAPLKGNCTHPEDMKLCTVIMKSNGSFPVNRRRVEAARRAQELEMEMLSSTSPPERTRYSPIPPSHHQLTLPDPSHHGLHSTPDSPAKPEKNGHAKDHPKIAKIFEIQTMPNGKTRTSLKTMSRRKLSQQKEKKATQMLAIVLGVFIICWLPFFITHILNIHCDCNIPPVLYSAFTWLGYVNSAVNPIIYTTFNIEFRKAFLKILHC
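Agonist mode: compounds alone added to overnight-plated D2 PathHunter cells for 90 min at 37 C, with 57 uM final dopamine (EC100) defining full response. Beta-arrestin recruitment detected by chemiluminescent reagent, read after 1 h at ambient temperature.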
D2 ag-2 = HTS Assay for Allosteric Agonists of the Human D2 Dopamine Receptor: Primary Screen for Agonists | D(2) dopamine receptor (Homo sapiens), P14416 | HEK293 T-REx D2 cells, calcium flux agonist mode | activation, % at 2 µM | hit rate 0.53% among 340,000;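 active = activation over 3 SD above normal in the single-dose calcium agonist read, cut at about 30% in these data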; also: 0% is about no effect
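In this primary screen, compounds producing a positive calcium signal within 180 s of addition to tetracycline-induced, force-coupled HEK293 Trex D2 cells are flagged; cells are dye-loaded with a no-wash calcium kit beforehand.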
D2 antag = HTS Assay for Allosteric Antagonists of the Human D2 Dopamine Receptor: Primary Screen for Antagonists | D(2) dopamine receptor (Homo sapiens), P14416 | HEK293 TREx D2 cells, calcium flux, dopamine EC80 | hit rate 2% among 340,000 | AID 485344, 2010 | inhibition, % at 10 µM; in the data active = inhibition above about 30%; inactive = below that, where a call was filed; also: 0% is about no effect
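HEK293 T-REx D2 cells, tet-induced, calcium dye no-wash. Cpd pintool add, 180 s kinetic, then EC80 DA, 180 s kinetic. Ca flux read.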
D2 PAM-1 = Beta-Arrestin HTS for Positive Allosteric Modulators of the Human D2 Dopamine Receptor: Potentiators. hit rate 0.23% among 360,000. D(2) dopamine receptor (Homo sapiens), P14416. DiscoveRx D2 beta-arrestin cells, luminescence, 90 min; 100% = 57 uM dopamine signal. potentiation, % (no concentration beside the values). AID 624464, 2012; in the data active = potentiation above about 50%
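D2 cells co-treated with compound plus 50 nM dopamine (EC20) for 90 min at 37 deg C to detect potentiation. Beta-arrestin recruitment was read as enzyme-fragment luminescence after 1 h at ambient temperature. Full response was set by 57 uM dopamine.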
D2 PAM-2 = HTS Assay for Positive Allosteric Modulators of the Human D2 Dopamine Receptor: Primary Screen for Potentiators; AID 485347, 2010; hit rate 0.34% among 340,000; potentiation, % at 10 µM; HEK293 T-REx D2, calcium flux, EC20 dopamine potentiation;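 active = potentiation over 3 SD above the plate norm, cut at about 30% in these data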; also: 0% is about no effect
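Cells plated with tetracycline inducer and held overnight at 30 C; calcium dye loaded 30–90 min at room temperature; baseline taken, compound added and read 180 s; EC20 dopamine then added and read 180 s.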
* marks the source's active call; other numbers are inactive results; ? = inconclusive; . = no result given.

SMILES | D2 ag-1 | D2 ag-2 | D2 antag | D2 PAM-1 | D2 PAM-2
COCCn1c(SCC(=O)c2c(N)n(C3CC3)c(=O)[nH]c2=O)nnc1-c1ccc(Cl)cc1 | 40* | 0 | 11 | -4 | -1
CC1(c2ccc(OC(F)F)cc2)NC(=O)N(CC(=O)Nc2cccc(F)c2)C1=O (centres undefined) | 1 | 33* | -14 | -4 | 2
CCN(C(=O)COc1ccccc1)c1nnc(-c2cccnc2)s1 | 1 | -1 | 41* | -27 | -7
CC1CCCN(C(=O)c2ccc3c(c2)OCO3)C1 (centres undefined) | -7 | 0 | 6 | -13 | -1
Cc1ccc2occ(C(=O)c3ccco3)c(=O)c2c1 | -1 | -1 | 39* | -2 | 2
COc1ccc(CN2CCN(Cc3cc4ccccc4o3)CC2CCO)c(F)c1 (centres undefined) | -5 | 10 | 13 | -7 | 3
CC12CCC(=O)N1c1ccccc1C(=O)N2c1ccccc1 (centres undefined) | 1 | 1 | -21 | -16 | 34*
COc1ccc(CN2CCC(C(=O)Nc3ccc(Oc4ccccc4)nc3)CC2)cc1F | -1 | 2 | 11 | -15 | -1
Cc1ccc(N2CCN(C(=O)c3cn(C)c4ccc(S(=O)(=O)N5CCCC5)cc4c3=O)CC2C)cc1 (centres undefined) | . | 1 | . | . | 14
CCN1C(=O)C(CC(=O)Nc2ccc(Cl)cc2)N(NC(=O)c2ccncc2)C1=S (centres undefined) | -7 | 0 | 31* | -13 | -9
Cc1ccc(CNC(=O)c2ccc(CS(=O)(=O)c3ccccc3C)o2)cc1 | -3 | -1 | 1 | 2 | 11
CCN1c2ccccc2-c2nc(SCC(=O)NCc3ccc(C)cc3)ncc2S1(=O)=O | . | . | . | . | 0
CCOC(=O)C1=C(O)C(=O)N(c2ccc(S(N)(=O)=O)cc2)C1c1ccc(OC)cc1OC (centres undefined) | -1 | 0 | -12 | 2 | 42*
CC1CCN(c2nn3c(=O)c(C(=O)NCCc4ccccc4)cnc3s2)CC1 | . | 0 | . | . | -1
CCc1ccc(NC(=O)CC2C(=O)N(c3cccc(OC)c3)C(=O)N2Cc2ccc(F)cc2)cc1 (centres undefined) | . | 0 | . | . | 4
O=C(Nc1ccc2nc3n(c(=O)c2c1)CCCCC3)c1ccccc1[N+](=O)[O-] | -1 | -3 | 30* | -8 | -5
CCN1C=C(Cc2ccccc2C)C2=C(C1)C(c1ccccc1C)C(C#N)=C(N)O2 (centres undefined) | 0 | . | . | -34 | 0
COc1ccc2c(c1)CC(C(=O)NCCCN1CCN(c3ccc(F)cc3)CC1)CO2 (centres undefined) | . | 3 | . | . | -24
COc1ccc(/C=C/c2nnc(NC(=O)CSc3ccc(C)cc3)s2)cc1 | -3 | . | . | -2 | .
CCOc1cc(/C=C2\CCCc3c2nc2ccccc2c3C(=O)O)ccc1OC | -2 | 87* | 38* | 6 | -27
COc1ccc(OC)c(/C=C2/Sc3ccccc3C2=O)c1 | 0 | 34* | 7 | 16 | -3
CCOC(=O)c1c(C)[nH]c(C)c1S(=O)(=O)N(C)CC(=O)Nc1ccc(OC)cc1 | . | . | . | . | 0
COc1ccc(-c2cc3nc(C)cc(N4CC(C)CC(C)C4)n3n2)cc1 (centres undefined) | -1 | 0 | -16 | -2 | 40*
COC(=O)c1ccc(NC(=O)CC2C(=O)N(c3ccccc3)C(=O)N2Cc2cccs2)cc1 (centres undefined) | . | 0 | . | . | -11
O=C(Cn1cnc2c(nnn2Cc2ccc(F)cc2)c1=O)Nc1cccc(F)c1 | 1 | 1 | 37* | -3 | -4
CCOC(=O)c1c(-c2ccc(OC)cc2)oc2ccc(OCC(N)=O)cc12 | ? | 0 | 19 | -3 | -7
CCOc1nc(NCCO)nc(NCCC2=CCCCC2)n1 | -2 | 0 | -15 | -5 | 49*
